Results as given in PubChem BioAssay AID1224921 (Broad Institute, 2016).
Among all 1,400 compounds or so, about 350 (25%) were called active. About 2% were inconclusive and are not listed. The rule behind the calls is not given here. A selection follows. Measured potencies and affinities stand elsewhere.

experiment: inhibitors of Clostridioides difficile proliferation – 4-point retest, confirmation (AID 1224921); details: Clostridioides difficile clinical isolate growth, OD600, 24 h, active compounds read low; at 30 µM unless noted;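 note: plate controls were DMSO wells for no effect and levofloxacin 16 µg/mL wells for full effect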

Max activity, inactive:
CC(C)CC#Cc1ccc2c(c1)O[C@H](CN(C)Cc1ccc(F)cc1)[C@@H](C)CN([C@@H](C)CO)S2(=O)=O 30.5% [at 1.95 µM]
C[C@H]1CN([C@@H](C)CO)S(=O)(=O)c2ccc(/C=C/c3ccccc3)cc2O[C@@H]1CN(C)C 16.2%
CC(C)CC#Cc1ccc2c(c1)O[C@H](CN(C)Cc1ccc(F)cc1)[C@H](C)CN([C@H](C)CO)S2(=O)=O 23.3% [at 8 µM]
C[C@H]1CN([C@@H](C)CO)S(=O)(=O)c2ccc(/C=C/c3ccccc3)cc2O[C@@H]1CN(C)Cc1cccnc1 -24.8% [at 0.5 µM]
C[C@@H]1CN([C@H](C)CO)S(=O)(=O)c2ccc(/C=C/c3ccccc3)cc2O[C@H]1CN(C)C 57%
C[C@@H]1CN([C@@H](C)CO)S(=O)(=O)c2ccc(/C=C/c3ccccc3)cc2O[C@@H]1CN(C)Cc1cccnc1 -27.8% [at 1.95 µM]
CO[C@H]1CN(C)C(=O)c2cc(NC(=O)NC(C)C)ccc2OC[C@H](C)N(Cc2ccccn2)C[C@@H]1C -9.04% [at 1.95 µM]
C[C@H](CO)N1C[C@H](C)[C@H](CN(C)C(=O)C2CCC2)Oc2ncc(C#Cc3cccc(F)c3)cc2C1=O 15.1% [at 8 µM]
C[C@H](NC(=O)C[C@H]1C=C[C@@H](NC(=O)C2CCC2)[C@H](CO)O1)c1ccccc1 -11.6%
CNC[C@@H]1Oc2cc(-c3ccccc3F)ccc2S(=O)(=O)N([C@@H](C)CO)C[C@H]1C 20.5%
O=C(N[C@@H]1C=C[C@@H](CC(=O)N2CCCCC2)O[C@@H]1CO)c1ccc2c(c1)OCO2 15.7% [at 8 µM]
CO[C@H]1CN(C)C(=O)c2cc(NS(=O)(=O)c3cccc(F)c3)ccc2OC[C@@H](C)N(Cc2cc(F)ccc2F)C[C@@H]1C 33.9%
C[C@H]1CN([C@@H](C)CO)S(=O)(=O)c2ccc(C#CCC3CCCC3)cc2O[C@@H]1CN(C)C -13.1% [at 1.95 µM]
N#C[C@H]1[C@@H](c2ccc(C3=CCCCC3)cc2)[C@H](CO)N1S(=O)(=O)c1ccccc1 -7.4% [at 1.95 µM]
N#C[C@@H]1[C@@H](c2ccc(C#Cc3cccnc3)cc2)[C@@H](CO)N1C(=O)C1CCCCC1 27.2%
CCC(=O)N(C)C[C@H]1Oc2cc(C#CCC3CCCC3)ccc2S(=O)(=O)N([C@@H](C)CO)C[C@@H]1C 24.3%
C[C@@H]1CN([C@@H](C)CO)S(=O)(=O)c2ccc(C#CCC3CCCC3)cc2O[C@H]1CN(C)C(=O)CN(C)C -17.9%
C[C@@H]1CN([C@H](C)CO)S(=O)(=O)c2ccc(C#CCC3CCCC3)cc2O[C@@H]1CN(C)C 14.7% [at 8 µM]
C[C@H](CO)N1C[C@H](C)[C@H](CN(C)C)Oc2cc(C#CCC3CCCC3)ccc2S1(=O)=O 37%
CO[C@H]1CN(C)C(=O)c2cc(NC(=O)NC(C)C)ccc2OC[C@@H](C)N(C)C[C@H]1C 4.11%
O=C(CN1CCOCC1)NCC[C@H]1CC[C@H](NC(=O)Cc2ccccn2)[C@@H](CO)O1 -9.14% [at 0.5 µM]
CCCNC(=O)Nc1ccc2c(c1)C(=O)N(C)C[C@H](OC)[C@@H](C)CN(C)[C@H](C)CO2 -9.08% [at 8 µM]
CC(=O)N(C)C[C@H]1Oc2cc(C#CC3CCCCC3)ccc2S(=O)(=O)N([C@H](C)CO)C[C@H]1C 12.6% [at 8 µM]
C[C@@H]1CN([C@H](C)CO)S(=O)(=O)c2ccc(C#CC3CCCC3)cc2O[C@H]1CN(C)C 49.4%
C[C@H](CO)N1C[C@H](C)[C@@H](CN(C)C)Oc2cc(C#CCC3CCCC3)ccc2S1(=O)=O 7% [at 7.5 µM]
C[C@H]1CN([C@@H](C)CO)S(=O)(=O)c2ccc(C#CCC3CCCC3)cc2O[C@H]1CN(C)C 10.1% [at 8 µM]
O=C(Nc1cc(F)ccc1F)N[C@@H]1CC[C@H](CC(=O)N2CCc3ccccc3C2)O[C@H]1CO 38.5%
O=C(N[C@H]1C=C[C@H](CC(=O)N2CCOCC2)O[C@H]1CO)c1cccc(F)c1 -11.2% [at 1.95 µM]
CO[C@@H]1CN(C)C(=O)c2ccc(NC(=O)c3ccc(F)cc3)cc2OC[C@@H](C)N(C(=O)CN(C)C)C[C@@H]1C -12.8% [at 1.95 µM]
C[C@H]1CN([C@@H](C)CO)S(=O)(=O)c2ccc(C3=CCCCC3)cc2O[C@@H]1CN(C)Cc1ccncc1 42.8%
CO[C@H]1CN(C)C(=O)c2ccc(NC(=O)c3nc4ccccc4s3)cc2OC[C@@H](C)N(Cc2cccnc2)C[C@@H]1C 23.4%
COCCNC(=O)C[C@@H]1C[C@@H]2c3cc(NC(=O)Nc4ccc(C(F)(F)F)cc4)ccc3O[C@@H]2[C@H](CO)O1 9.41%
COCCNC(=O)C[C@H]1C[C@H]2c3cc(NC(=O)Nc4ccc(C(F)(F)F)cc4)ccc3O[C@H]2[C@H](CO)O1 -7.9% [at 1.95 µM]
COCCNC(=O)C[C@H]1C[C@H]2c3cc(NC(=O)Nc4ccc(C(F)(F)F)cc4)ccc3O[C@H]2[C@@H](CO)O1 -9.02%
O=C(C[C@H]1C[C@@H]2c3cc(NC(=O)Nc4ccc(C(F)(F)F)cc4)ccc3O[C@@H]2[C@@H](CO)O1)NCC1CC1 14.9%
O=C(C[C@H]1C[C@H]2c3cc(NC(=O)Nc4ccc(C(F)(F)F)cc4)ccc3O[C@H]2[C@H](CO)O1)NCC1CC1 -13.1% [at 1.95 µM]
O=C(C[C@H]1C[C@H]2c3cc(NC(=O)Nc4ccc(C(F)(F)F)cc4)ccc3O[C@H]2[C@@H](CO)O1)NCC1CC1 -16.4% [at 0.5 µM]
CC(C)(C)[S@](=O)N1Cc2cc(C(=O)NCc3ccc4c(c3)OCO4)nc(-c3cccc(-c4cccnc4)c3)c2[C@@H]1CCO 32.4% [at 35 µM]
O=C(C[C@@H]1C=C[C@@H](NC(=O)CCN2CCCCC2)[C@H](CO)O1)Nc1ccc(-c2ccccc2)cc1 21.5%
CC(C)c1cn(CC[C@@H]2CC[C@H](NS(=O)(=O)c3ccc(F)cc3)[C@H](CO)O2)nn1 -12.5%
N#C[C@@H]1[C@H](c2ccccc2)[C@H](CO)N1S(=O)(=O)c1ccc(-c2ccccc2)cc1 15.3%
C[C@@H]1CN([C@@H](C)CO)C(=O)c2cc(C3=CCCCC3)cnc2O[C@@H]1CN(C)C(=O)c1cccc(F)c1 24.7%
C[C@H](NC(=O)C[C@@H]1C[C@@H]2c3cc(NC(=O)CC4CC4)ccc3O[C@@H]2[C@H](CO)O1)c1ccccc1 8.12% [at 35 µM]
O=C(C[C@H]1C[C@H]2c3cc(NC(=O)Nc4ccc(C(F)(F)F)cc4)ccc3O[C@H]2[C@@H](CO)O1)NCc1ccc(Cl)cc1 -6.14% [at 7.5 µM]
CO[C@@H]1CN(C)C(=O)c2cc(NC(=O)Nc3c(C)noc3C)ccc2OC[C@@H](C)N(C(=O)Nc2cccc(Cl)c2)C[C@H]1C 14.7%
CC(C)NC(=O)N(C)C[C@H]1Oc2c(NC(=O)Nc3ccc(C(F)(F)F)cc3)cccc2C(=O)N([C@@H](C)CO)C[C@H]1C 34.2% [at 8 µM]
C[C@@H]1CN([C@H](C)CO)C(=O)c2cccc(NC(=O)Nc3ccc(C(F)(F)F)cc3)c2O[C@H]1CN(C)C(=O)NC1CCCCC1 34.6%
C[C@H](CO)N1C[C@H](C)[C@@H](CN(C)C(=O)NC2CCCCC2)Oc2c(NC(=O)Nc3ccc(F)cc3)cccc2C1=O 20.1%
C[C@H](CO)N1C[C@H](C)[C@@H](CN(C)C(=O)NC2CCCCC2)Oc2c(NC(=O)Nc3ccc(C(F)(F)F)cc3)cccc2C1=O 28.8%
Cc1ccc(-c2cnc3c(c2)C(=O)N([C@@H](C)CO)C[C@@H](C)[C@@H](CN(C)C(=O)c2cccc(F)c2)O3)cc1 28.4%
CC(C)[C@H](C)NC(=O)N(C)C[C@@H]1OCc2ccccc2-c2ccccc2C(=O)N([C@@H](C)CO)C[C@H]1C -10.9% [at 1.95 µM]
CO[C@H]1CN(C)C(=O)c2ccc(NS(=O)(=O)c3ccc(C)cc3)cc2OC[C@@H](C)N(C(=O)NC(C)C)C[C@H]1C 6.95%
C[C@@H]1CN([C@H](C)CO)S(=O)(=O)c2ccc(C#CCC3CCCC3)cc2O[C@@H]1CN(C)C(=O)CC1CC1 36.7%
Cc1noc(C)c1NC(=O)N[C@@H]1CC[C@H](CC(=O)Nc2ccc(-c3ccccc3)cc2)O[C@@H]1CO 42%
CCN1C[C@@H](C)[C@H](OC)CN(C)C(=O)c2cc(NC(=O)NC(C)C)ccc2OC[C@H]1C 16.9%
CC(C)CC#Cc1ccc2c(c1)O[C@H](CN(C)Cc1cccnc1)[C@H](C)CN([C@@H](C)CO)S2(=O)=O 26.5%
N#C[C@H]1[C@H](c2ccc(C#Cc3ccccc3F)cc2)[C@@H](CO)N1C(=O)C1CCCCC1 15.2% [at 1.95 µM]
CCC(=O)Nc1ccc2c(c1)OC[C@@H](C)N(Cc1ccccc1)C[C@H](C)[C@@H](OC)CN(C)C2=O 21.5%
COc1ccc(CN(C)C[C@H]2OCCCC[C@H](C)Oc3ccc(NC(=O)Nc4ccc(C(F)(F)F)cc4)cc3C(=O)N([C@H](C)CO)C[C@H]2C)cc1 38.6% [at 1.95 µM]
COc1ccc(CN(C)C[C@@H]2OCCCC[C@@H](C)Oc3ccc(NC(=O)Nc4ccc(C(F)(F)F)cc4)cc3C(=O)N([C@H](C)CO)C[C@H]2C)cc1 35.6% [at 8 µM]
COc1ccc(CN(C)C[C@H]2OCCCC[C@@H](C)Oc3ccc(NC(=O)Nc4ccc(C(F)(F)F)cc4)cc3C(=O)N([C@@H](C)CO)C[C@H]2C)cc1 38.8% [at 1.95 µM]
COc1ccc(CN(C)C[C@@H]2OCCCC[C@H](C)Oc3ccc(NC(=O)Nc4ccc(C(F)(F)F)cc4)cc3C(=O)N([C@@H](C)CO)C[C@H]2C)cc1 21.3% [at 8 µM]
COc1ccc(CN(C)C[C@H]2OCCCC[C@H](C)Oc3ccc(NC(=O)Nc4ccc(C(F)(F)F)cc4)cc3C(=O)N([C@H](C)CO)C[C@@H]2C)cc1 35.8%
COc1ccc(CN(C)C[C@@H]2OCCCC[C@H](C)Oc3ccc(NC(=O)Nc4ccc(F)cc4)cc3C(=O)N([C@@H](C)CO)C[C@H]2C)cc1 23.6%
